SARS 3CLpro inh = SARS-CoV 3CLpro protease inhibition; recombinant SARS-CoV 3CLpro, quenched FRET peptide cleavage; 290,000 compounds, 0.14% hits; P0C6X7; inhibition, % at 6 µM; AID 1706; in the data active = inhibition above about 12%
VHR inh abs = blocks human VHR1 dual specificity phosphatase; inhibition, % at 13.3 µM; AID 1654; 290,000 compounds, 0.52% hits; P51452; recombinant VHR phosphatase, pNPP absorbance; in the data active = inhibition above about 50%
CCHF vOTU inh = blocks the CCHF virus ovarian tumor domain protease; AID 651958; inhibition, % at 11.5 µM; CCHFV vOTU protease, Pep-AMC fluorescence; 370,000 compounds, 0.55% hits; in the data active = inhibition above about 30%
RecA splice inh = inhibitors of M. tuberculosis RecA intein splicing | P9WHJ3 | cell-free RecA intein splicing, fluorescence | inhibition, % (concentration not given with the values) | 290,000 compounds, 0.75% hits; in the data active = inhibition above about 30%
Target sequence (P9WHJ3 whole entry, looked up, canonical isoform): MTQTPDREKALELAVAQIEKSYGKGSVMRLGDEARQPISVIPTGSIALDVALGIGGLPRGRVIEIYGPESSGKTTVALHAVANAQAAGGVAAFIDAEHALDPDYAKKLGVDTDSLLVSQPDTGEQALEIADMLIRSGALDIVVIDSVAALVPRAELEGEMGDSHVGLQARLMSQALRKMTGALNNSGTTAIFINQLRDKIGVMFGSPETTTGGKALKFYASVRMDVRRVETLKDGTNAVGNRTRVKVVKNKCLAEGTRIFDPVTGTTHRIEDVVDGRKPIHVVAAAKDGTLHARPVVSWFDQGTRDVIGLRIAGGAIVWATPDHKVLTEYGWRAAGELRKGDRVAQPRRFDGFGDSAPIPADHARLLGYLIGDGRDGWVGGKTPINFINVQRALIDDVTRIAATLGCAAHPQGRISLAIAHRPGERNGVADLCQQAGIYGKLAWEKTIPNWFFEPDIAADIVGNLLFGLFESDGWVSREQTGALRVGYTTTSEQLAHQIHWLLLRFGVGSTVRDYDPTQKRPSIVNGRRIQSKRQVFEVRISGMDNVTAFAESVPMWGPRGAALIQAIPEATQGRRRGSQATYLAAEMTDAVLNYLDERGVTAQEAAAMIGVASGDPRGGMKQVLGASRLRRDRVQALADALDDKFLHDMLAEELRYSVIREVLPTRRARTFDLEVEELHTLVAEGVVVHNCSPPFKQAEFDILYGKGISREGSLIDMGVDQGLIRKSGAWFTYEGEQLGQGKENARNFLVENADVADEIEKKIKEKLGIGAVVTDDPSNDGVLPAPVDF
GFP chromophore = counter-screen GFP chromophore formation inhibition. cell-free GFP chromophore formation, fluorescence. EC50, µM. AID 434968. 2,100 compounds, 83% hits. shares compounds with RecA splice inh; call rule not given here
Hits are given with their value; n = inactive; x = no result given. The list is not random: actives were taken first. Their share in the collection is about 1.5%.

SMILES	SARS 3CLpro inh	VHR inh abs	CCHF vOTU inh	RecA splice inh	GFP chromophore
CCC(C)[C@@H](NC(=O)OC(C)(C)C)c1nnc(S(=O)(=O)Cc2cccc(C)c2)o1 (stereo not given in full)	n	n	n	37	31
Cc1ccc(S(=O)(=O)Oc2ccc(C(c3c(C)[nH][nH]c3=O)c3c(C)[nH][nH]c3=O)cc2)cc1	n	n	x	97	n
Cc1ccc(S(=O)(=O)ON2C(=O)c3ccccc3C2=O)c(C)c1	n	n	n	x	x
Cc1ccc(S(=O)(=O)Nc2c(O)ccc3ccccc23)cc1	x	x	x	76	3.1
O=C1C=C(N2CCOCC2)c2cccc3cccc1c23	x	x	n	x	x
Cc1[nH]n(-c2ccccc2)c(=O)c1C(c1ccc([N+](=O)[O-])cc1)c1c(C)[nH]n(-c2ccccc2)c1=O	n	n	x	95	1.6
N#Cc1ccsc1NC(=O)C1=COCCO1	x	x	n	x	x
COC(=O)c1c(NC(=O)/C=C/C(=O)O)sc(C)c1-c1ccc(C(C)C)cc1	n	n	n	77	13
O=C1C(Cl)=C(N2CCOCC2)C(=O)N1c1ccccc1F	n	n	n	x	7.2
O=[N+]([O-])c1c(Nc2ccc(O)cc2)cc(Cl)c2nonc12	n	n	n	95	1
O=C(CCl)Nc1cccc(S(=O)(=O)N2CCCCCC2)c1	n	n	n	44	33
CC(C)CNc1cccc2c1S(=O)(=O)N(Cc1cn(Cc3ccc(F)cc3)nn1)Cc1ccccc1O2	x	x	n	x	x
CC(=O)N(C1CC(C)C(C#N)(C#N)C1(C#N)C#N)N(C)C (stereo not given)	n	n	n	81	19
O=C(NC(NC1CCS(=O)(=O)C1)C(=O)c1cccs1)c1ccccc1 (stereo not given)	n	n	n	n	x
COc1ccc(-n2c(Cn3c(=O)sc4ccccc43)nnc2SCC(=O)N2CCCCC2)cc1	n	n	n	x	x
CCCc1[nH]nc2c1C(c1cn[nH]c1-c1ccc(F)cc1)C(C#N)=C(N)O2 (stereo not given)	n	n	x	81.2	7.06
Cc1ccnc2nc(C(=O)OCC(=O)Nc3ccc4c(c3)OCCO4)nn12	x	x	n	x	x
N#CC(C#N)C(c1ccsc1)c1c(-c2ccccc2)[nH][nH]c1=O (stereo not given)	n	n	n	86	7.6
O=C(Cn1ncc(Cl)c(Cl)c1=O)N1CCN(Cc2ccccc2)CC1	n	n	n	n	x
COc1cc(/C=N/NC(=S)Nc2cccc(Cl)c2C)ccc1OCC(=O)N1CC(C)OC(C)C1 (stereo not given)	n	n	n	55	37
O=c1cc(C23CC4CC(CC(C4)C2)C3)[nH][nH]1	n	n	n	90.6	10
Oc1cccc(C=Nc2cccc3ccccc23)c1O	n	n	n	31	15
Oc1[nH]c2ccc(Br)cc2c1N=NC(=S)N1CCOCC1	n	n	n	47	n
CC(=O)Nc1ccc(NC(=O)CCc2nc3ccccc3c(=O)[nH]2)cc1	n	n	n	n	x
O=C(Cc1cc(=O)[nH][nH]1)N/N=C/C=C/c1ccccc1	n	n	n	84.6	18.3
SMILES	SARS 3CLpro inh	VHR inh abs	CCHF vOTU inh	RecA splice inh	GFP chromophore
CCCC(=O)OCCNc1cc(Sc2nc3ccccc3[nH]2)c2nonc2c1[N+](=O)[O-]	n	n	n	95.6	0.96
CC(=O)N1c2c(cc(Br)cc2S(=O)(=O)N2CCN(c3ccccc3F)CC2)CC1C (stereo not given)	n	n	n	n	x
CCOC(=O)c1c(NC(=O)/C=C/C(=O)O)sc(C)c1-c1ccc(C)c(C)c1	n	n	n	78	14
Cc1ccc(N(C(=O)c2csnn2)C(C(=O)NC2CCCCC2)c2ccccn2)c(C)c1 (stereo not given)	n	n	n	n	x
COC(=O)c1ccccc1NC1=C/C(=N\S(=O)(=O)c2cccs2)c2ccccc2C1=O	n	n	n	81	0.1
COc1ccc(CNC(=O)COC(=O)[C@H](Cc2ccccc2)NC(=O)c2cccs2)cc1	x	x	n	x	x
CCCSc1nc2c(cnn2-c2ccccc2)c(=O)n1N	n	n	n	n	x
O=C1C(Nc2ccccc2)=C/C(=N/S(=O)(=O)c2cccs2)c2ccccc21	n	n	x	38	0.28
Cc1nn(C)cc1C1C2=C(CC(C)(C)CC2=O)OC2=C1C(=O)CC(C)(C)C2	n	n	n	n	x
COc1ccc(CC(=O)Nc2cccc(/C(C)=N/NC(=O)C3(C)CC3(Br)Br)c2)cc1 (stereo not given)	n	n	n	n	x
Cc1[nH]n(-c2ccccc2)c(=O)c1C(C[N+](=O)[O-])c1ccccc1Cl (stereo not given)	n	n	n	75	15
Cc1ccc(Sc2ncnc3onc(C)c23)cc1	n	n	n	41	n
CC(C)c1nnc(NC(=O)CS(=O)(=O)Cc2ccccc2)s1	n	n	n	n	x
COc1cc(/C=C2\SC(=S)NC2=O)ccc1OS(=O)(=O)c1ccccc1	n	n	x	n	x
Cc1cccc(C(=O)NC2CCCc3ccccc32)c1 (stereo not given)	n	n	n	n	x
